RORg inh: blocks mouse ROR gamma transcriptional activity; Drosophila S2 Gal4-RORgamma UAS-luciferase reporter, 20 h; AID 2551; Potency, µM (doses to about 53.6 µM), most hits filed as inhibitors; 310,000 compounds, 5.4% hits; P51450; further: nearly all actives have a fitted effect of over 60% in size
Target sequence (P51450 whole entry, looked up, the tested form may be a part): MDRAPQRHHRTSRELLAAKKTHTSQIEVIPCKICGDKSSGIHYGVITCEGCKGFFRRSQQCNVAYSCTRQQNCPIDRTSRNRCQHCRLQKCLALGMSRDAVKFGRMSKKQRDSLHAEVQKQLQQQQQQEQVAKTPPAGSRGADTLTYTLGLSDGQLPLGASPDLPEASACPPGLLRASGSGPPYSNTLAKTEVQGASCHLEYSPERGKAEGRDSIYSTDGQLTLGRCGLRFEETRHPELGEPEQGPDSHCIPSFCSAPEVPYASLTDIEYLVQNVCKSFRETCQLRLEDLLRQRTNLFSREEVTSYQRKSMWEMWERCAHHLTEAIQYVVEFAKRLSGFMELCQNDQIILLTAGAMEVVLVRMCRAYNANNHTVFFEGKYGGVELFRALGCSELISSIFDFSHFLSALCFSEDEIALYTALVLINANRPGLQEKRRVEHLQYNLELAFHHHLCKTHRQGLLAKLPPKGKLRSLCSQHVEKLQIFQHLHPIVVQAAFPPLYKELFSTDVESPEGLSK
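Luminescence from a UAS-regulated Photinus luciferase reporter in stably transfected Drosophila Schneider cells is measured; decreased signal marks ROR gamma inhibition. Fusion expression is induced by 700 uM copper sulfate for 20 hr.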
KinaseGlo FLuc: blocks Kinase-Glo luciferase, a counter-screen artifact | Q27757 | Kinase-Glo luciferase, ATP luminescence, 8 min | Potency, µM (highest dose often 38.3 µM), actives largely listed as inhibitors | 200,000 compounds, 0.28% hits; further: nearly all actives have a fitted effect of over 60% in size
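Kinase-Glo luciferase light output from ATP and luciferin was measured with 10 uM ATP, within the enzyme's linear range. Buffer: 50 mM imidazole pH 7.2, 50 mM KCl, 7 mM MgCl2, 0.01% Tween 20, 0.05% BSA; luminescence read after 8 min at ambient temperature.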
VP16 counter: Gal4-VP16 reporter inhibition counter-screen | Drosophila S2 Gal4-VP16 UAS-luciferase, luminescence, 20 h | Potency, µM (top dose mostly 53.6 µM), usual class: inhibitors | 310,000 compounds, 3.5% hits | AID 2546;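 further: Gal4-VP16 expression switched on by copper sulfate through the metallothionein promoter; nearly all actives have a fitted effect of over 50% in size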
A number is an active result; . = inactive; ? = inconclusive; / = no result given; [ ] = another dose, or the depositor's remark. Hits are enriched below; roughly 6.4% of the tested compounds scored in any of these assays. The call rests on the fitted dose curve; in most records, active means well fitted curve in the direction sought with a large enough effect; inconclusive means small, poorly fitted or top-dose-only effect, or another doubt; inactive means no such curve, though single readings can be large; an effect the other way counts as inactive or inconclusive.

SMILES	RORg inh	KinaseGlo FLuc	VP16 counter
CCCC(=O)Nc1ccc(Cl)c(NC(=S)NC(=O)C(C)C)c1	.	.	.
CCCCNC(=O)C(c1ccc(OCC(=O)OC)c(C(=O)OC)c1)N(CCc1c[nH]c2ccccc12)C(=O)CCCCCN1C(=O)NC(c2ccc(-c3ccccc3)cc2)C(C(=O)OCc2ccccc2)=C1C (configuration not stated)	.	/	.
O=C(NNC(=S)Nc1ccc(F)c(Cl)c1)C1CC1	.	.	.
C[C@@H]1CC[C@]2(C(=O)O)CC[C@]3(C)C(=CCC4[C@@]5(C)C[C@@H](O)[C@H](O)[C@@](C)(CO)C5CC[C@]43C)C2[C@H]1C (some centres not stated)	.	.	18µM
COC(=O)c1c(NC(C)=O)sc2c1CCCC2	.	.	.
CCCCCC/C(C)=C1/SC(=S)NC1=O	16µM	.	.
CC(C)CCc1noc(CN(C)CCC2CCOCC2)n1	.	/	.
COc1cccc(/C=C/C(=O)OCC(=O)NCCC2=CCCCC2)c1	.	.	.
CCOC(=O)c1sc(Nc2nc3ccc(OC)cc3s2)cc1C	?	.	.
COc1ccc(-c2cnc3c(-c4ccc(F)cc4)cnn3c2N)cc1	.	/	.
COc1cccc(CNC(=O)c2ccc(CS(=O)Cc3ccc(C)cc3)o2)c1 (configuration not stated)	.	/	.
Cc1ccc(SCCC(=O)OC(C(=O)NC(N)=O)C(C)C)cc1 (configuration not stated)	.	/	?
CCc1ccc(/C=C2/SC(=S)N(CCC(=O)Nc3ccc(C(=O)O)cc3)C2=O)cc1	3.5µM	/	.
O=C(N/N=C/c1ccncc1)c1ccccn1	.	/	.
COc1ccc(C(=O)Nc2nnc(CCS(=O)(=O)c3ccc(C)cc3)s2)cc1	.	.	.
C/C(=N\NC(=O)COc1ccc(C(C)(C)C)cc1)c1ccc2c(c1)OCCO2	.	.	.
COc1cc2c(cc1OC)[C@H](C)N(CC1C(=O)O[C@@H]3C[C@@]4(C)CCC[C@H](C)[C@@]45OC5[C@H]13)CC2 (some centres not stated)	?	.	?
N#Cc1ccccc1S(=O)(=O)N1CCN(C(=O)C2CCCC2)CC1	.	/	.
CCCCCOc1ccc(NC(=O)CSc2cccc3cccnc23)cc1	?	.	?
CC(=O)Nc1nc2ccccc2n1CCOc1ccccc1	.	.	.
COc1cc([N+](=O)[O-])ccc1N/C=C/C(=O)c1cccs1	8.91µM	?	8.91µM
CCCC(=O)OCC(=O)NCc1ccc(Cl)cc1	.	.	.
Cc1cc(N2CCOCC2)ccc1/C=C\[N+](=O)[O-]	6.3µM	.	10µM
COc1ccc(S(=O)(=O)NCC2CCCN(C(=O)CSC)C2)cc1 (configuration not stated)	.	/	.
Cc1c(C#N)c(NC(=O)CCl)n(Cc2cccs2)c1C	.	.	?
SMILES	RORg inh	KinaseGlo FLuc	VP16 counter
CC(=O)NNC(=S)NC(=O)c1cccc([N+](=O)[O-])c1	.[10 µM]	.	.
CCOc1ccccc1N1CCN(C(=O)c2cn(CC3CCCCC3)nn2)CC1	.	/	?
O=C(c1ccc2[nH]c(=O)c(=O)[nH]c2c1)N1CCN(c2ccccc2)CC1	.	/	.
O=C(NC(=S)Nc1cccc(Cl)c1N1CCOCC1)c1cccs1	3.2µM	.	18µM
CC(=O)/C(=N\Nc1ccccc1Cl)Sc1nnc(-c2ccccc2)n1-c1ccccc1	10µM	.	?
CC1CCN(C(=O)C(=O)c2cn(CC(=O)N3CCCC3)c3ccccc23)CC1	.	/	.
N#CC(C#N)=Cc1ccc(OC(=O)c2ccccn2)cc1	13µM	.	.
N=C(N)SCc1nc2ccccc2c(=O)n1-c1ccccc1	.	.	?
Cc1ccc(C(=O)Nc2ccc(N3CCN(C(=O)c4cccs4)CC3)cc2)c(Cl)c1	.	/	.
O=[N+]([O-])c1cc(C=Nc2ccc3ccccc3c2)ccc1Br	20µM	.	?
CCC(C)NC(=O)Cn1c(-c2ccccc2)cc(C(C)=O)c1C (configuration not stated)	.	.	.
CC(Oc1ccc(Cl)cc1)c1ccc(C#N)c(=O)[nH]1 (configuration not stated)	.	.	.
COC(=O)c1c(C)[nH]c(C(=O)/C=C/c2ccccc2)c1C	1.41µM	.	7.08µM
CCOC(=O)c1[nH]c2ccccc2c1NC(=S)Nc1cc(C)ccc1C	.	.	?
C=CC1=C2C=C(C3CC3)N(CCOC)C=C2C(=O)C(C)(OC(=O)c2ccco2)C1=O (configuration not stated)	/	.[7.66 µM]	/
Cc1nn(Cc2ccc(C(=O)NN)o2)c(C)c1Cl	.	/	.
CCCC[C@@H](CNC)NC[C@H](NCCCCC1CCCCC1)C(C)C	16µM	/	?
CCn1ncc(Br)c1C(=O)Nc1ccc(OC(F)(F)F)cc1	.	/	.
O=C(/C=C/c1ccc([N+](=O)[O-])cc1)c1cccs1	.	/	.
Cc1ccc(NC(=O)CC(C(=O)O)c2ccccc2)cc1 (configuration not stated)	.	.	.
N#C/C(=C/c1cccnc1)c1ccccc1	.	/	.
CCCCC=O	.	/	.
Cc1cc(C)cc(NC(=S)NCCN(C2CCCCC2)C2CCCC2)c1	4.5µM	.	.[10 µM]
CC1=CC(C)(C)N2C(=O)C3(SCC(=O)N3c3ccc(F)cc3)c3cc(C)cc1c32 (configuration not stated)	16µM	.	.
COC(=O)c1cc(=O)n(Cc2ccc(OC)c(OC)c2)c(=Nc2ccc(F)cc2)s1	?	.	?
SMILES	RORg inh	KinaseGlo FLuc	VP16 counter
COC(=O)c1ccc(Nc2ccc3nonc3c2[N+](=O)[O-])cc1	.[1.91 µM]	/	.
CCC(C)(C)n1nnnc1C(c1cccnc1)N1CCCc2ccccc21 (configuration not stated)	.	.	.
O=C1C2CC=C(Cl)CC2C(=O)N1CCC[n+]1cccc2ccccc21 (configuration not stated)	.	.	.
C(=N\Nc1ncnc2ccccc12)/c1ccccc1	2.5µM	.	1µM
FC(F)(F)c1ccc(CSc2nccn2-c2ccccc2)cc1	?	.	.
Cc1cc(C(=O)Nc2ccon2)c(C)o1	.	.	.
CCN(CC)CCNC(=O)c1[nH]c2ccc(OCc3ccccc3)cc2c1C	13µM	.	.
CC(Sc1ncnc2sccc12)C(=O)Nc1ccc(C(N)=O)cc1 (configuration not stated)	.	.	.[10 µM]
C/C(=N\NC(N)=S)C1(C)CCCCC1	3.5µM	.	8.9µM
COCCNC(=O)c1ccc(Cc2nc3ccccc3[nH]2)cc1	/	.	/
O=C(Nc1ccc2c(c1)S(=O)(=O)N=C1CCCCCN12)c1ccccc1Cl	.	.	.
COc1cccc(/C=N/n2c(C)nc3ccccc32)c1OC	3.2µM	.	8.9µM
O=C(NCc1ccccn1)c1ccc(OC2CCN(Cc3ccc(F)cc3F)CC2)cc1	.	/	.
Cc1ccc(C(=O)N2CCN(Cc3ccc4c(c3)OCO4)CC2)cc1[N+](=O)[O-]	.	.	.
COc1ccc(CNC(=S)Nc2cccc(C)c2)cc1	10µM	.	20µM

Assay outcomes from PubChem BioAssay.
